Screens deposited in PubChem by National Center for Advancing Translational Sciences (NCATS).
An excerpt weighted towards active compounds, which were near 6.2% of everything screened.
VP16 counter: inhibits Gal4-VP16 luciferase reporter, ROR gamma counter-screen. Potency, µM (series often up to 53.6 µM), hits mostly inhibitors. AID 2546. Drosophila S2 Gal4-VP16 UAS-luciferase, luminescence, 20 h. 310,000 compounds, 3.5% hits;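 also: Gal4-VP16 expression switched on by copper sulfate through the metallothionein promoter; nearly all actives have a fitted effect of over 50% in size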
RORgamma inh: inhibitors of mouse ROR gamma transcriptional activity. P51450. Drosophila S2 Gal4-RORgamma UAS-luciferase reporter, 20 h. Potency, µM (doses to about 53.6 µM), usual class: inhibitors. 310,000 compounds, 5.4% hits. AID 2551; also: nearly all actives have a fitted effect of over 60% in size
Target sequence (P51450 whole entry, looked up, the tested form may be a part): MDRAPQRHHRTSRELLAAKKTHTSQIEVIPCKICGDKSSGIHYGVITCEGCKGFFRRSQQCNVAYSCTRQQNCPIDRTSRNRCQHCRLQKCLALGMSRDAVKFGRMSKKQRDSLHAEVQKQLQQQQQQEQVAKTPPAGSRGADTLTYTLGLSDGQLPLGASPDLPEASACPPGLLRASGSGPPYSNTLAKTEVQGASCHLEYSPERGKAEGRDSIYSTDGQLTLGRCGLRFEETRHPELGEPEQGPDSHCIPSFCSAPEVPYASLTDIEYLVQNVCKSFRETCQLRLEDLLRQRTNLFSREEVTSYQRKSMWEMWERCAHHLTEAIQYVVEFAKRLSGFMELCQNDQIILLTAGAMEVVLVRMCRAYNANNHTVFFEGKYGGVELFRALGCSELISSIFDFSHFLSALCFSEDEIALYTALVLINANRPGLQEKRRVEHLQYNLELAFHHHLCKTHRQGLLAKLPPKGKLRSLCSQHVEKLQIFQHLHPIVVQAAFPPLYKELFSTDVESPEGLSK
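Drosophila Schneider cells stably carrying a metallothionein-driven Gal4 DBD–ROR gamma fusion and a UAS-Photinus luciferase reporter were exposed to compound for 1 hr, then induced with copper sulfate (700 uM final) for 20 hr at ambient temperature before luminescence reading.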
Luc counter: Kinase-Glo luciferase inhibition (counter-screen) | Q27757 | Kinase-Glo luciferase, ATP luminescence, 8 min | Potency, µM (series often up to 38.3 µM), most hits filed as inhibitors | 200,000 compounds, 0.28% hits | AID 1379; also: nearly all actives have a fitted effect of over 60% in size
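Luminescence was the read-out, taken after 8-minute incubation at ambient temperature. Luciferase turned over luciferin with 10 uM ATP in imidazole pH 7.2 buffer containing KCl, MgCl2, Tween 20 and BSA.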
Each line names hits and unclear results; the compound was inactive in the other large screens. Calls follow the shape of the dose curve; as a rule, active = well fitted curve in the direction sought with a large enough effect; inconclusive = small, poorly fitted or top-dose-only effect, or another doubt; inactive = no such curve, though single readings can be large; an effect the other way counts as inactive or inconclusive.

Cc1ccc(C(=O)COC(=O)c2ccc3c(c2)C(=O)N(c2cccc4ncccc24)C3=O)cc1C	VP16 counter 16µM, RORgamma inh inconclusive
S=C(Nc1ccc2cn[nH]c2c1)Nc1ccccc1Cl	none
O=C(CCC(=O)Nc1cccc([N+](=O)[O-])c1)N/N=C/c1cccs1	none (no result: Luc counter)
C=C1C[C@@]23C[C@@]1(O)CCC2[C@@]12C=CC(O)[C@](C)(C(=O)O1)C2C3C(=O)O (stereo partly drawn)	none
CNCC(=O)N1CCN(c2ncc(C(F)(F)F)cc2Cl)CC1	none
COc1ccc(C(=O)Nc2nc3ccccc3s2)cc1	VP16 counter inconclusive, RORgamma inh 5.01µM (no result: Luc counter)
CN(C)CCn1c(=S)[nH]c2ccccc2c1=O	none
COc1ccc(-c2nn(-c3ccccc3)cc2/C=N/NC(=S)NC(C)C)cc1OC	VP16 counter 2.2µM, RORgamma inh 1.4µM
CC(C)Cn1c(CCCNC(=O)c2ccco2)nc2ccccc21	none (no result: Luc counter)
NC(=S)N/N=C/c1ccc(-c2ccc(SC(F)F)cc2)o1	VP16 counter 1.12µM, RORgamma inh 0.501µM (no result: Luc counter)
O=C(Nc1nccs1)c1csc2c1CCCC2	VP16 counter 10µM, RORgamma inh inconclusive
O=C(Sc1cccc2cccnc12)c1ccc(F)cc1	VP16 counter 4.5µM, RORgamma inh 1.1µM
Cc1cc(C(=O)CSc2nnnn2-c2ccc(O)cc2)c(C)n1Cc1ccc2c(c1)OCO2	VP16 counter inconclusive
CSc1nc(=S)n(-c2ccccc2)c(C)c1C(C)=O	none (no result: Luc counter)
O=C(NC1CCCCC1)c1ccc(Cc2nc3ccccc3[nH]2)cc1	none (no result: VP16 counter, RORgamma inh)
CC1CCN(c2nc3ccc(C(=O)O)cc3s2)CC1	VP16 counter 1.41µM, RORgamma inh 0.891µM
Cc1nnc(NC(=O)COc2ccccc2)s1	VP16 counter inconclusive
S=C1NCCc2ccc(Cl)cc2C1c1ccccc1Cl (stereo not drawn)	VP16 counter 3.5µM, RORgamma inh 5µM
S=c1[nH]nc(-c2ccccc2Br)n1Cc1ccccc1	VP16 counter 6.3µM, RORgamma inh 4.5µM (no result: Luc counter)
Cc1ccc(Nc2nc3ccccc3c(=O)s2)cc1C	VP16 counter 3.55µM, RORgamma inh 2.82µM
O=C(NCCc1ccccc1)c1ccc2c(c1)OCO2	VP16 counter 5.01µM, RORgamma inh 2.82µM (no result: Luc counter)
CCOC(=O)Cn1nc(/C=C/c2ccc(C)cc2)ccc1=O	none
O=C(CNC(=O)c1ccco1)N/N=C/c1cccs1	none (no result: Luc counter)
CCCc1cc2c(n1Cc1cc(F)cc(F)c1)C(C)C1CN(C(=O)c3ccccc3)C(C)(C(=O)OC)C21 (stereo not drawn)	none
CC1CN(C(=O)c2ccccc2)c2ccccc2NC1=O (stereo not drawn)	none
CCCCn1c(=S)[nH]c2ccc(N3CCOCC3)cc2c1=O	VP16 counter 7.1µM, RORgamma inh 2.2µM
CCN(CC)S(=O)(=O)c1cccc(C(=O)NNC(=O)C2=NN(c3ccccc3)C(=O)CC2)c1	none (no result: Luc counter)
Cc1cccc(NC(=O)CSc2nnc(CSc3nc(C)cc(C)n3)o2)c1	none
CCN(CC(=O)NCc1ccc2c(c1)OCO2)S(=O)(=O)c1ccc(F)cc1	none (no result: Luc counter)
O=C(O)COc1ccccc1/C=C1\SC(=S)N(c2cccnc2)C1=O	none (no result: Luc counter)
CN(Cc1cc(=O)n2ccsc2n1)c1ccccc1	VP16 counter inconclusive
COCCn1c(CCc2ccccc2)n[nH]c1=S	VP16 counter inconclusive, RORgamma inh 11µM
COc1ccc(C(=O)Nc2ccc3c4c(cccc24)CC3)cc1	none
C/C(=N\NC(=O)c1cc(-c2cccc(OC(C)C)c2)nc2ccccc12)c1cccnc1	VP16 counter inconclusive (no result: Luc counter)
Cc1cc(C)c2oc(C(=O)N(Cc3cccs3)C3CCS(=O)(=O)C3)cc(=O)c2c1 (stereo not drawn)	none (no result: Luc counter)
COc1cc(/C=C2\CCn3c2nc2cc(C(=O)O)ccc2c3=O)ccc1OC(F)F	none (no result: Luc counter)
CC(C)CCCC(C)NC(C)C (stereo not drawn)	none (no result: Luc counter)
CCOc1ccc2[nH]c3nc(SCC(=O)OC(C)C)nnc3c2c1	none (no result: Luc counter)
O=C(CN1CCCCC1)Nc1cccc(Oc2ccccc2)c1	none
O=C1CCC(C(=O)OC(C(=O)c2c[nH]c3ccccc23)c2ccccc2)=NN1 (stereo not drawn)	VP16 counter 7.1µM
COc1ccc(-c2cc(C(=O)N/N=C(\C)c3ccco3)c3ccccc3n2)c(OC)c1	RORgamma inh 6.3µM (no result: Luc counter)
Cc1ccc2c(CNCc3ccccc3)cc(=O)oc2c1	none (no result: Luc counter)
CC(C)(C)OC(=O)N1CCC(C(=O)N[C@H](C(=O)O)c2ccccc2)(c2ccccc2)CC1	none (no result: Luc counter)
C=CCn1c(SCC(=O)Nc2ccc(-c3nc4ccc(C)cc4s3)cc2)nnc1-c1ccncc1	none
Fc1ccc(N2CN(Cc3cccnc3)CNC2=S)cc1	none (no result: Luc counter)
O=[N+]([O-])c1ccc(/C=C/c2ccc3cccc(O)c3n2)cc1	VP16 counter inconclusive, RORgamma inh 2.51µM (no result: Luc counter)
